Sampled rows, rich in hits. Any-hit rate of the full collection: about 4.5%.
tim10-1 inh = tim10-1 yeast growth inhibition; S. cerevisiae tim10-1 ts strain growth, BacTiter-Glo, 24 h; hit rate 2.2% among 330,000; AID 463190; inhibition, % at 20 µM;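 active means inhibition of at least 40%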;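 further: mutant grown at 25 °C; 0% = DMSO wells with yeast and 100% = wells holding no yeast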
PfHsp90 yeast 2 = inhibits growth of yeast expressing Plasmodium falciparum Hsp90. S. cerevisiae expressing PfHsp90, BacTiter-Glo ATP, 48 h; yeast lacking PDR1 and PDR3 efflux regulators. inhibition, % at 9.4 µM. hit rate 0.32% among 310,000. AID 504621;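 active means every replicate shows inhibition above about 80%, whatever the replicate mean, limit read from the data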;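 further: 0% = DMSO neutral controls and 100% = 20 µM radicicol positive controls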
TIM10 inh = TIM10 yeast growth inhibition. S. cerevisiae TIM10 strain growth, BacTiter-Glo luminescence, 24 h. inhibition, % at 10 µM. hit rate 1.4% among 330,000. AID 463195;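 active means inhibition of 40% or more at the single tested concentration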;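 further: wild-type TIM10 isogenic control strain grown at permissive 25 °C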
NALP3 yeast inh = NALP3 inhibition in yeast | Yeast reconstituted NLRP3/ASC/caspase-1, beta-gal luminescence, 24 h | inhibition, % at 10 µM | AID 2825 | hit rate 0.39% among 330,000;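 active means inhibition of 50% or more; inactive means inhibition below 50%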;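 further: plate controls were induced DMSO wells for no effect and uninduced yeast grown without galactose for full effect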
SKKanGAS inh = blocks kanamycin growth of S. pyogenes SKKanGAS strain | BacTiter-Glo, 6 h | inhibition, % at 7.5 µM | hit rate 1.3% among 300,000 | AID 1662;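 active means mean replicate score, as percent of positive control median, at least 50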;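 further: strain carries kanamycin resistance gene driven by streptokinase promoter and grows in 40 µg/ml kanamycin; loss of luminescence reflects streptokinase promoter inhibition or plain growth inhibition; 0% = median of DMSO wells and 100% = positive control at its reference dose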
tim23-1 inh = tim23-1 yeast growth inhibition. S. cerevisiae tim23-1 growth, BacTiter-Glo luminescence, 24 h. inhibition, % at 20 µM. hit rate 1.3% among 330,000;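 active means growth inhibition of the mutant yeast at or above 50%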;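 further: temperature-sensitive mutant grown at 25 °C; plate controls were DMSO-treated mutant yeast for no effect and medium wells lacking yeast for full effect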
NALP3 yeast conf = NALP3 inhibition confirmation in yeast. shares compounds with NALP3 yeast inh. yeast expressing human NALP3, luminescence. inhibition, % at 10 µM. hit rate 81% among 1,300. AID 435006; in the data active means inhibition above about 48%
Casp1-ASC yeast = counter-screen for NALP3 inhibitors: yeast caspase-1-ASC | shares compounds with NALP3 yeast inh | inhibition, % at 10 µM | yeast expressing Caspase-1-ASC, luminescence counter screen | hit rate 66% among 1,000 | AID 488784
NALP3 retest = confirmation retest of NALP3 inhibitors in yeast; shares compounds with NALP3 yeast inh; yeast expressing human NALP3, luminescence read-out; inhibition, % at 10 µM; hit rate 53% among 1,000; AID 488794
An asterisk follows results filed as active; nt = no result shown. Unless noted, no stated cut-off is given here; in the data, active means inhibition above about 50%; inactive means the rest.

SMILES	tim10-1 inh	PfHsp90 yeast 2	TIM10 inh	NALP3 yeast inh	SKKanGAS inh	tim23-1 inh	others
COC(=O)C1=C(c2ccc(F)cc2F)C[C@@H]2CC[C@H]1N2C(=O)NC1Cc2ccccc2C1	6.2	8.7	-5.9	-136.0	nt	22.6	NALP3 yeast conf=22.1
C=C1C(C)C2C(Cc3ccccc3)NC(=O)C23OC(=O)/C=C/C(O)CCCC(C)C/C=C/C3C1O (configuration not stated)	nt	-14.9	nt	nt	nt	nt
CCCCCCC(=O)N/N=C/c1c(O)n(C(C)CC)c(=S)[nH]c1=O (configuration not stated)	-10.8	0.2	-10.0	17.6	89.8*	8.8
CCN(CC)C(=O)c1ccc(NC(=O)COC(=O)c2ccc(Cl)s2)cc1	11.7	5.6	7.8	5.0	nt	12.3
CCCCCCC(Cl)(Cn1ccnc1)c1ccccc1 (configuration not stated)	-39.2	101.4*	-123.1	22.5	1.5	-217.3
O=C(N/N=C/c1c(O)n(CCc2ccccc2)c(=O)[nH]c1=O)c1ccccc1O	3.3	-22.6	-12.5	6.8	103.4*	1.2
C[C@]12CCC3C(CC[C@@H]4C[C@H](O)CC[C@]34C)C1CCC2=O (some centres not stated)	1.9	-4.0	-0.7	73.2*	nt	31.7	NALP3 yeast conf=72.0*;Casp1-ASC yeast=72.2*;NALP3 retest=51.5*
O=[N+]([O-])/C=C/c1c(Cl)cccc1Cl	nt	144.8*	nt	nt	nt	nt
COC(COC(N)=O)C1=C(N2CC2)C(=O)C(C)=C(N2CC2)C1=O (configuration not stated)	nt	-2.2	nt	nt	nt	nt
C[C@]12CC[C@H](O)C[C@H]1CC[C@@H]1[C@@H]2CC[C@]2(C)C(=O)CC[C@@H]12	7.9	17.9	-1.4	54.2*	nt	26.6	NALP3 yeast conf=67.5*;Casp1-ASC yeast=64.5*;NALP3 retest=56.1*
C#CCOC(=O)C1=CCCN(C)C1	11.4	2.7	12.5	25.9	nt	11.2
CCCCCCn1c(O)c(C=NCCCn2ccnc2)c(=O)[nH]c1=O	12.4	-9.6	-9.4	16.6	3.3	11.0
C[C@]12CCC3[C@@H](CC[C@H]4C[C@@H](O)CC[C@]34C)C1CCC2=O (some centres not stated)	-80.2	-9.1	-115.4	59.1*	-1.0	3.6	NALP3 yeast conf=70.8*
C[C@]12CCC3C(CC[C@H]4C[C@@H](O)[C@H](O)C[C@]34C)C1CC[C@@H]2O (some centres not stated)	-25.0	9.7	-15.2	55.2*	nt	-1.2	NALP3 yeast conf=60.1*
CCOC(=O)c1c(-n2c(C)cc(C=C3C(=O)NC(=S)NC3=O)c2C)sc2c1CCCC2	30.0	108.6*	28.6	3.9	15.6	43.6
CC12CCC3C(CCC4CC(=O)OCC43C)C1CCC2O (configuration not stated)	nt	8.7	nt	nt	nt	nt
CCCCC/C(=N\O)c1c[nH]c2ccccc12	29.6	-0.6	14.3	54.9*	3.5	42.5	NALP3 yeast conf=56.8*;Casp1-ASC yeast=53.1*;NALP3 retest=46.4
C[C@]12CC[C@@H](O)C[C@H]1CC[C@@H]1[C@@H]2CC[C@]2(C)C(=O)CC[C@@H]12	27.6	-7.6	0.5	66.0*	2.4	32.2	NALP3 yeast conf=72.5*;Casp1-ASC yeast=70.5*;NALP3 retest=60.4*
CC1(C)CN=C(Nc2nc3ccccc3s2)S1	10.1	-12.8	-27.9	27.1	61.1*	23.6
ClCCN1CCSCC1	nt	72.1	nt	nt	nt	nt
CCOC(=O)c1[nH]ncc1CN1CCCC(C(=O)c2cccc(Cl)c2)C1 (configuration not stated)	9.5	26.4	-10.2	4.1	-23.5	5.8
C[C@]12CCC(=O)C[C@@H]1CC[C@@H]1[C@@H]2CC[C@]2(C)[C@@H](O)CC[C@@H]12	-46.4	nt	-11.7	50.1*	nt	31.2	NALP3 yeast conf=54.7*;Casp1-ASC yeast=59.6*;NALP3 retest=42.0
COc1ccc2c3c1OC1C(=O)CC[C@@]4(O)[C@@H](C2)N(CC2CC2)CC[C@]314 (some centres not stated)	-2.0	nt	4.6	-1.8	nt	-0.1
O=P(Nc1ccccc1)(Nc1ccccc1)Oc1ccc(Cl)cc1	25.7	4.6	23.2	16.1	10.1	23.2
C[C@H]1CC[C@@H]2N(C1)C[C@H]1[C@@H]3C[C@H]4[C@@H](CC(=O)[C@H]5C[C@@H](O)CC[C@@]54C)[C@@H]3CC[C@H]1[C@]2(C)O	-0.1	-9.6	-6.4	6.1	-0.4	-14.3
SMILES	tim10-1 inh	PfHsp90 yeast 2	TIM10 inh	NALP3 yeast inh	SKKanGAS inh	tim23-1 inh	others
COC(=O)C1=C(c2ccc(OC)c(OC)c2)C[C@@H]2CC[C@H]1N2C(=O)NCc1ccco1	0.8	1.7	-2.9	20.4	nt	0.5
CC1=C(C(=O)O)N2C(=O)C(NC(=O)Cc3ccccc3)C2SC1 (configuration not stated)	-7.3	29.8	10.2	-10.6	94.5*	10.1
CCOc1cc2c(cc1OCC)-n1cccc1C(c1cc(OC)ccc1F)NC2 (configuration not stated)	24.5	-2.2	30.0	1.9	-0.6	25.7
C[C@]12CCC3C(CC[C@H]4C[C@@H](O)CC[C@]34C)C1C[C@@H](O)[C@]2(C)O (some centres not stated)	0.8	14.0	-2.2	50.1*	nt	8.2	NALP3 yeast conf=56.8*
COC(=O)C1=C(c2ccc(OC(F)(F)F)cc2)C[C@@H]2CC[C@H]1N2C(=O)NCc1cc(C)oc1C(F)(F)F	17.3	5.2	-8.8	5.4	nt	17.0
C[C@]12C[C@@H](O)[C@H](O)CC1=CCC1C2CC[C@]2(C)C(=O)CCC12 (some centres not stated)	-32.3	3.3	-18.5	27.0	nt	-9.0
C[C@]12CC(=O)CC1CCC1C2CC[C@@]2(C)C1CC[C@@H]2O (some centres not stated)	8.3	16.2	11.8	59.7*	-11.0	25.9	NALP3 yeast conf=61.2*;Casp1-ASC yeast=62.8*;NALP3 retest=40.1
COC(=O)N(c1ccccc1)P(=O)(Oc1ccccc1)Oc1ccccc1	21.4	18.6	6.3	11.8	-0.3	36.0
Cc1ccc(CC(=O)N2CCN(C)CC2)cc1	-5.7	-6.6	0.3	10.6	-4.4	6.0
Oc1c(Br)cc(Br)cc1Oc1ccc(Br)cc1Br	nt	nt	nt	nt	106.9*	nt
O=C(N/N=C/c1c(O)n(Cc2ccccc2)c(=O)[nH]c1=O)c1ccccc1O	0.4	6.5	6.5	0.5	83.7*	12.2
CC(C)Oc1ccc(CCN)cc1Cl	-16.6	24.2	2.5	52.5*	2.2	-1.5	NALP3 yeast conf=56.5*;Casp1-ASC yeast=35.0;NALP3 retest=45.9
CC1(C)C(=O)CC[C@@]2(C)C1=CCC1C2CC[C@]2(C)C(=O)CCC12 (some centres not stated)	-9.1	-12.1	-20.3	58.8*	nt	26.4	NALP3 yeast conf=47.7*
